# Shown is part of a subset that was picked to be rich in the strongest signals.
# Experiments:
# Assay in all cases: glycan array binding signal (z-score within array); higher = stronger binding
# Settings in all cases: glycan notation: IUPAC condensed, linker removed
# GalNAc(b1-3)Gal = molecular target: GalNAc(b1-3)Gal
# Summary of the method: (§1)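 The binding signal is a Z-score computed within each array. Data were drawn from 3228 arrays in the Consortium for Functional Glycomics database, restricted to those with a known protein sequence. Scores were averaged over arrays of the same protein sequence at different concentrations or buffers, and over linkers, and negative values can be taken as non-binding.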
# GalNAc6S(b1-4)GlcNAc = molecular target: GalNAc6S(b1-4)GlcNAc
# Summary of the method: as §1
# Glc(b1-6)Glc = molecular target: Glc(b1-6)Glc
# Summary of the method: as §1
# [1] = molecular target: GlcNAc(a1-4)Gal(b1-3)GlcNAc
# Summary of the method: as §1
# [2] = molecular target: GlcNAc(b1-2)Man(a1-3)[GlcNAc(b1-2)Man(a1-6)]Man(b1-4)GlcNAc(b1-4)[Fuc(a1-6)]GlcNAc
# Summary of the method: as §1
# [3] = molecular target: GlcNAc(b1-3)Gal(b1-4)GlcNAc(b1-2)[GlcNAc(b1-3)Gal(b1-4)GlcNAc(b1-6)]Man(a1-6)[GlcNAc(b1-3)Gal(b1-4)GlcNAc(b1-2)Man(a1-3)]Man(b1-4)GlcNAc(b1-4)GlcNAc
# Summary of the method: as §1
# [4] = molecular target: GlcNAc(b1-3)Gal(b1-4)GlcNAc(b1-3)Gal(b1-4)GlcNAc(b1-2)Man(a1-3)[GlcNAc(b1-3)Gal(b1-4)GlcNAc(b1-3)Gal(b1-4)GlcNAc(b1-2)Man(a1-6)]Man(b1-4)GlcNAc(b1-4)GlcNAc
# Summary of the method: as §1
# [5] = molecular target: GlcNAc(b1-3)Gal(b1-4)GlcNAc(b1-3)Gal(b1-4)GlcNAc(b1-3)Gal(b1-4)GlcNAc(b1-2)Man(a1-3)[GlcNAc(b1-3)Gal(b1-4)GlcNAc(b1-3)Gal(b1-4)GlcNAc(b1-3)Gal(b1-4)GlcNAc(b1-2)Man(a1-6)]Man(b1-4)GlcNAc(b1-4)[Fuc(a1-6)]GlcNAc
# Summary of the method: as §1
# [6] = molecular target: GlcNAc(b1-3)Gal(b1-4)GlcNAc(b1-3)Gal(b1-4)GlcNAc(b1-3)Gal(b1-4)GlcNAc(b1-3)Gal(b1-4)GlcNAc(b1-2)Man(a1-3)[GlcNAc(b1-3)Gal(b1-4)GlcNAc(b1-3)Gal(b1-4)GlcNAc(b1-3)Gal(b1-4)GlcNAc(b1-3)Gal(b1-4)GlcNAc(b1-2)Man(a1-6)]Man(b1-4)GlcNAc(b1-4)[Fuc(a1-6)]GlcNAc
# Summary of the method: as §1
# [7] = molecular target: GlcNAc(b1-3)[GlcNAc(b1-6)]Gal(b1-4)GlcNAc
# Summary of the method: as §1
# GlcNAc(b1-6)GalNAc = molecular target: GlcNAc(b1-6)GalNAc
# Summary of the method: as §1
# [8] = molecular target: GlcNAc6S(b1-3)Gal(b1-4)GlcNAc
# Summary of the method: as §1
# [9] = molecular target: Man(a1-2)Man(a1-6)[Man(a1-3)]Man(a1-6)[Man(a1-2)Man(a1-2)Man(a1-3)]Man
# Summary of the method: as §1
# Man(a1-3)[Man(a1-6)]Man = molecular target: Man(a1-3)[Man(a1-6)]Man
# Summary of the method: as §1
# [10] = molecular target: Man(a1-3)[Man(a1-6)]Man(a1-6)[Man(a1-2)Man(a1-3)]Man(b1-4)GlcNAc(b1-4)GlcNAc
# Summary of the method: as §1
# [11] = molecular target: Neu5Ac(a2-3)Gal(b1-3)GlcNAc(b1-2)Man(a1-3)[GlcNAc(b1-4)][Neu5Ac(a2-3)Gal(b1-3)GlcNAc(b1-2)Man(a1-6)]Man(b1-4)GlcNAc(b1-4)GlcNAc
# Summary of the method: as §1
# [12] = molecular target: Neu5Ac(a2-3)Gal(b1-3)GlcNAc(b1-4)Gal(b1-4)Glc
# Summary of the method: as §1
# [13] = molecular target: Neu5Ac(a2-3)Gal(b1-3)[Neu5Ac(a2-6)]GlcNAc(b1-3)[Fuc(a1-3)[Gal(b1-4)]GlcNAc(b1-6)]Gal(b1-4)Glc
# Summary of the method: as §1
# [14] = molecular target: Neu5Ac(a2-3)Gal(b1-4)GlcNAc(b1-2)[Neu5Ac(a2-3)Gal(b1-4)GlcNAc(b1-6)]Man(a1-6)[Neu5Ac(a2-3)Gal(b1-4)GlcNAc(b1-2)Man(a1-3)]Man(b1-4)GlcNAc(b1-4)GlcNAc
# Summary of the method: as §1
# [15] = molecular target: Neu5Ac(a2-3)Gal(b1-4)GlcNAc(b1-3)Gal(b1-4)GlcNAc(b1-2)Man(a1-3)[Neu5Ac(a2-3)Gal(b1-4)GlcNAc(b1-3)Gal(b1-4)GlcNAc(b1-2)Man(a1-6)]Man(b1-4)GlcNAc(b1-4)GlcNAc
# Summary of the method: as §1
# [16] = molecular target: Neu5Ac(a2-3)Gal(b1-4)GlcNAc(b1-3)Gal(b1-4)GlcNAc(b1-3)Gal(b1-4)GlcNAc(b1-2)Man(a1-3)[Neu5Ac(a2-3)Gal(b1-4)GlcNAc(b1-3)Gal(b1-4)GlcNAc(b1-3)Gal(b1-4)GlcNAc(b1-2)Man(a1-6)]GalNAc
# Summary of the method: as §1
# [17] = molecular target: Neu5Ac(a2-3)Gal(b1-4)GlcNAc(b1-3)Gal(b1-4)GlcNAc(b1-3)GalNAc
# Summary of the method: as §1
# [18] = molecular target: Neu5Ac(a2-3)Gal6S(b1-4)[Fuc(a1-3)]GlcNAc
# Summary of the method: as §1
# [19] = molecular target: Neu5Ac(a2-6)Gal(b1-4)GlcNAc(b1-2)Man(a1-3)[Gal(b1-4)GlcNAc(b1-2)Man(a1-6)]Man(b1-4)GlcNAc(b1-4)GlcNAc
# Summary of the method: as §1
# [20] = molecular target: Neu5Ac(a2-6)Gal(b1-4)GlcNAc(b1-2)Man(a1-3)[GlcNAc(b1-2)Man(a1-6)]Man(b1-4)GlcNAc(b1-4)GlcNAc
# Summary of the method: as §1
# [21] = molecular target: Neu5Ac(a2-6)Gal(b1-4)GlcNAc(b1-3)Gal(b1-4)GlcNAc(b1-3)Gal(b1-4)GlcNAc(b1-2)Man(a1-3)[Neu5Ac(a2-6)Gal(b1-4)GlcNAc(b1-3)Gal(b1-4)GlcNAc(b1-3)Gal(b1-4)GlcNAc(b1-2)Man(a1-6)]GalNAc
# Summary of the method: as §1
# [22] = molecular target: Neu5Ac(a2-6)Gal(b1-4)GlcNAc(b1-6)[Gal(b1-3)GlcNAc(b1-3)]Gal(b1-4)Glc
# Summary of the method: as §1
# Neu5Ac(a2-8)Neu5Ac = molecular target: Neu5Ac(a2-8)Neu5Ac
# Summary of the method: as §1
# [23] = molecular target: Neu5Ac(a2-8)Neu5Ac(a2-3)[GalNAc(b1-4)]Gal(b1-4)Glc
# Summary of the method: as §1
binder,measurement,setting,value
FliC (Clostridium difficile) (protein) MRVNTNVSALIANNQMGRNVNGQSKSMEKLSSGVRIKRAADDAAGLAISEKMRAQIKGLDQAGRNVQDGISVVQTAEGSLEETGNILQRMRTLSLQSANEINNTEEREKIADELTQLKDEIERISSSTEFNGKKLLDGTSSTIRLQVGASYGTNVSGTSNNNNEIKIQLVNTASIMASAGITTASIGSMKAGGTTGTDAAKTMVSSLDAALKSLNSSRAKLGAQQNRLESTQNNLNNTLENVTAAESRIRDTDVASEMVNLSKMNILVQASQSMLAQANQQPQGVLQLLG,glycan array binding signal (z-score),GalNAc(b1-3)Gal,-0.175
same,glycan array binding signal (z-score),GalNAc6S(b1-4)GlcNAc,0.047
same,glycan array binding signal (z-score),Glc(b1-6)Glc,1.72
same,glycan array binding signal (z-score),[1],0.947
same,glycan array binding signal (z-score),[2],0.458
same,glycan array binding signal (z-score),[3],3
same,glycan array binding signal (z-score),[4],0.372
same,glycan array binding signal (z-score),[5],-0.149
same,glycan array binding signal (z-score),[6],-0.369
same,glycan array binding signal (z-score),[7],-0.057
same,glycan array binding signal (z-score),GlcNAc(b1-6)GalNAc,-0.08
same,glycan array binding signal (z-score),[8],0.071
same,glycan array binding signal (z-score),[9],0.153
same,glycan array binding signal (z-score),Man(a1-3)[Man(a1-6)]Man,-0.471
same,glycan array binding signal (z-score),[10],3.18
same,glycan array binding signal (z-score),[11],0.514
same,glycan array binding signal (z-score),[12],0.17
same,glycan array binding signal (z-score),[13],-0.645
same,glycan array binding signal (z-score),[14],-0.275
same,glycan array binding signal (z-score),[15],1.02
same,glycan array binding signal (z-score),[16],6.63
same,glycan array binding signal (z-score),[17],-0.31
same,glycan array binding signal (z-score),[18],-0.433
same,glycan array binding signal (z-score),[19],-0.515
same,glycan array binding signal (z-score),[20],0.511
same,glycan array binding signal (z-score),[21],2.32
same,glycan array binding signal (z-score),[22],-0.577
same,glycan array binding signal (z-score),Neu5Ac(a2-8)Neu5Ac,-0.234
same,glycan array binding signal (z-score),[23],-0.626

# — the supplement of paper PMC8728848
